# Assay outcomes: PubChem BioAssay, several laboratories
# A selection: hits, their analogues and other compounds. The true share with any hit is near 3.9%.
# AHR activator: activators of human aryl hydrocarbon receptor; P35869; AHR-responsive luciferase reporter cells, luminescence; activation, % at 5 µM; actives 2.5% (n = 320,000); in the data active means activation above about 47%
# HIF activator: HIF pathway transcriptional activation. U2OS HRE-luciferase reporter, luminescence; normalized: DMSO 0%, desferrioxamine 100%. activation, % at 7.5 µM (by protocol). actives 0.32% (n = 300,000). AID 1910;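 active means mean activation of at least 10% of the iron chelator positive control signal, with at least half of replicates also reaching 10%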
# PLC-beta3 inh: inhibitors of human phospholipase C beta3; Q01970; Purified PLC-beta3, fluorogenic substrate, fluorescence; inhibition, % at 12.2 µM; actives 0.18% (n = 370,000); in the data active means inhibition above about 11%
# sPLA2-III inh: Blocks human group III sPLA2 activity | Q9NZ20 | inhibition, % at 12.2 µM | AID 743126 | QFRET BODIPY PC-A2 liposome hydrolysis, fluorescence | actives 0.56% (n = 370,000);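 active means inhibition above mean plus 3 SD of compounds lying within the high and low control bounds, cut at about 19% in these data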
# CR mimetic SO: caloric restriction mimetics inhibiting age-related superoxide in yeast. S. cerevisiae aged cells, superoxide DHE fluorescence; stronger effect = lower value. superoxide response (% of plate mean), % at 10 µM. actives 0.18% (n = 330,000);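 active means superoxide response under a set limit, about three screen SD below normal, cut at about 65% in these data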;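 further: yeast aged for seven days with compound at 30 °C before DHE staining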
# PLCg1 inh: inhibitors of human phospholipase C gamma1; purified PLC-gamma1, fluorogenic substrate, fluorescence; inhibition, % at 12.2 µM; actives 0.84% (n = 370,000); AID 720700; in the data active means inhibition above about 9.5%
# Numbers stand for hits; – = inactive; · = no result shown.
SMILES,AHR activator,HIF activator,PLC-beta3 inh,sPLA2-III inh,CR mimetic SO,PLCg1 inh
Cc1ccc(NC(=O)Cc2ccc(F)cc2)c(S(=O)(=O)N2CCOCC2)c1,·,·,–,–,·,–
CC(=O)Nc1nnc(-c2ccc3c(c2)CCCC3)o1,58.7,–,–,–,–,–
CCC(C)[C@H](NC(=O)[C@H](CC(C)C)NC(=O)OC(C)(C)C)C(=O)N[C@@H](Cc1ccccc1)C(=O)OC (some centres not stated),·,·,–,–,·,–
Cc1nc(NC(=O)CSc2nnnn2Cc2ccccc2)sc1C,65.1,–,–,–,–,–
CC(=O)Nc1ccc(N2C(C(C)=O)=NN(c3ccc(Cl)cc3)C2c2sccc2C)cc1 (configuration not stated),65.6,–,–,–,–,–
Cc1ccc(C(=O)Nc2ccc3ccccc3n2)cc1,–,–,–,–,–,–
CCOC(=O)[C@]12CCCCC/C=C\1N(CCc1ccc(Cl)cc1)C(=O)[C@H]2CC(=O)NCCc1ccccc1OC,·,·,–,–,·,–
CC(C)(C)CCN1CCC[C@H](NC(=O)COc2ccc(F)c(Cl)c2)C1,·,·,–,–,·,–
c1ccc(CSc2ccc(-c3ccccn3)nn2)cc1,–,10,–,–,–,–
CCC(C)(C(=O)NC1CCCCC1)N(Cc1cccs1)C(=O)c1ccccn1 (configuration not stated),–,–,–,–,–,–
Cc1[nH]nc(-c2ccc(O)cc2O)c1-c1nc2ccccc2s1,73,–,–,–,–,–
Cc1ccc(Nc2nnc(SCC(=O)c3ccc(Br)s3)s2)c(C)c1,60.1,–,–,–,–,–
C/C(=N\NC(=O)CNc1cccc(C(F)(F)F)c1)c1ccc(Br)cc1,–,–,–,–,–,–
COc1cc(N=Nc2ccc(Br)cc2)cc(C=O)c1O,·,·,–,–,·,–
CCOC(=O)c1cc2c(ccn2C)n1CC(=O)N1CCN(c2ccccc2)CC1,–,288.1,–,–,–,–
CSC(=Nc1ccccc1)C(C#N)c1nc2ccccc2[nH]1 (configuration not stated),–,–,–,–,–,–
O=C(Nc1ccc(Cl)c(NC(=O)c2cccs2)c1)c1ccco1,75,–,–,–,–,–
COc1cccc(COc2ccccc2C2Nc3ccc(Br)cc3C(=O)N2NC(=O)c2ccncc2)c1 (configuration not stated),52,–,–,–,–,–
COc1cc(NC(=O)c2cc(OC)c(OC)c(OC)c2)c2ncccc2c1,·,·,–,–,·,–
Cn1cc(C(=O)C(=O)N2CCOCC2)c2ccccc21,–,–,–,–,–,–
COc1ccccc1-c1ccc(SCC(=O)NCCc2ccccc2)nn1,57.6,–,–,–,–,–
C[C@H]1O[C@@H](n2c3ccc(Cl)cc3c3ccc4c5cc(Cl)ccc5[nH]c4c32)[C@H](O)[C@H](O)[C@H]1O,·,·,–,–,·,–
O=C(Nc1ccc(F)cc1)N(Cc1cccs1)Cc1cc2cc3c(cc2[nH]c1=O)OCO3,53.6,–,–,–,–,–
CC(=O)Oc1ccccc1N(C(C)=O)S(=O)(=O)c1ccc2ccccc2c1,–,–,–,–,–,–
CC1CCN(C(=O)CSc2nc3ncccc3[nH]2)CC1,–,–,–,–,–,–
SMILES,AHR activator,HIF activator,PLC-beta3 inh,sPLA2-III inh,CR mimetic SO,PLCg1 inh
O=C(c1ccc(OC2CCN(CCc3ccccc3)CC2)cc1)N1CCCC(CCCO)C1 (configuration not stated),–,44,–,–,–,–
CCCC(C)C(=O)Nc1nc(C)c(-c2csc(Nc3cc(OC)ccc3OC)n2)s1 (configuration not stated),73.9,–,–,–,–,–
COc1ccc(C2/C(=C(/O)c3ccc(C)cc3)C(=O)C(=O)N2C)c(OC)c1 (configuration not stated),–,–,–,–,–,–
CCCCN(C)C(=O)CSc1nnc(-c2cc(OC)c(OC)c(OC)c2)o1,·,·,–,–,·,–
COc1ccc2nc(SCC(=O)NCc3ccc(F)cc3)[nH]c2c1,–,–,–,–,–,–
COc1ccccc1C(=O)Nc1cccc2cccnc12,78.2,–,–,–,–,–
CC(=O)c1c(-c2ccc(C)cc2)nc2c3ccccc3ccn12,59,–,–,–,–,–
COC(=O)[C@]12C[C@H](CC(=O)NCC3CCCCC3)C(=O)N(Cc3ccc(Cl)cc3Cl)C1=C[C@H](COCc1ccccc1)O[C@@H]2C,·,·,–,–,·,–
COc1ccc(-c2cc(C(=O)N3CCN(c4ccccc4)CC3)c3ccccc3n2)cc1OC,77.3,–,–,–,–,–
O=C(CCl)c1ccc2c(c1)CCN2C(=O)C1CC1,–,35,·,·,–,·
C[C@H]1CN([C@@H](C)CO)C(=O)c2cc(Br)cnc2O[C@H]1CN(C)C(=O)C1CCC1,·,·,–,–,·,–
CN1CCN(C(=O)c2ccc3c(c2)S(=O)(=O)c2ccccc2C3=O)CC1,–,–,–,–,–,–
CCn1c(-c2ccc(N(C)C)cc2)nc2ccccc21,54.2,–,–,–,–,–
CN(C(=O)[C@@H](C1CC1)[C@@H](O)c1ccc2ccccc2c1)c1ccccc1,·,·,–,–,·,10
CCO[C@H]1OC(C(=O)O)=C[C@@H](c2ccc3c(c2)OCO3)[C@@H]1CCCO,–,–,–,–,–,–
O=C(c1ccc(N2C(=O)CCC2=O)cc1)N1CCCSC1=Nc1ccccc1,·,·,–,–,·,–
COc1ccc(/C=N/Nc2ncnc3sc4c(c23)CCCC4)cc1OC,–,10,–,–,–,–
COc1ccc(NS(=O)(=O)c2ccc(C(=O)N(C)Cc3cccs3)cc2)cc1,·,·,–,–,·,–
Cc1csc2ncc(C(=O)Nc3ccccc3F)c(=O)n12,60,–,–,–,–,–
O=C(NCCNc1ccc([N+](=O)[O-])cc1C(F)(F)F)c1ccccc1F,59,–,–,–,–,–
O=C(N[C@H](Cc1ccccc1)C(=O)N1CCCN(Cc2ccccc2F)CC1)[C@H]1O[C@@H](n2ccc(=O)[nH]c2=O)[C@H](O)[C@@H]1O,·,·,–,–,·,–
Cc1ccc(C2CC(c3ccc(Br)cc3)=NN2C(=O)CSC2=NN3CCCC(=O)N=C3S2)cc1 (configuration not stated),–,–,–,–,–,–
O=C1C2C(CC3c4ccccc4CCN32)CN1c1ccccc1 (configuration not stated),·,·,–,–,·,–
COc1ccccc1NC(=O)CSc1nnc2ccc(-c3cccnc3)nn12,58.2,–,–,–,–,–
Cn1cc(/C=C/c2cc[n+](C)cc2)c2cc(Cl)ccc21,47.3,–,–,–,–,–
SMILES,AHR activator,HIF activator,PLC-beta3 inh,sPLA2-III inh,CR mimetic SO,PLCg1 inh
O=C(O)c1cccc(-n2cccc2/C=C2/SC(=O)N(CC(=O)N3CCCC3)C2=O)c1,–,14,–,–,–,–
Nc1nc2ccccc2nc1N,–,–,–,–,–,–
Clc1ccc(N2CCN(Cc3ccco3)CC2)cc1,–,–,–,–,–,–
Cc1ccccc1Cn1ccc(NC(=O)c2cnn3c(C(F)(F)F)cc(-c4ccco4)nc23)n1,48,–,–,–,–,–
CCOc1ccc(N)c(SSc2cc(OCC)ccc2N)c1,–,–,–,–,–,–
Cn1c(N)c(C(=O)COC(=O)c2ccccn2)c(=O)n(C)c1=O,–,–,–,–,–,–
Cc1nn(-c2ccccc2)c(Cl)c1C(=O)OC(C)C(=O)Nc1ccc2c(c1)OCO2 (configuration not stated),66,–,–,–,–,–
